The full data set covers some 8,800 targets. This sample favours those with a hit. About 0.5% of all pairs of compound and target were hits. Unmarked numbers belong to inactive results.

UniProt Q9HBM1, sequence (Q9HBM1 whole entry, looked up): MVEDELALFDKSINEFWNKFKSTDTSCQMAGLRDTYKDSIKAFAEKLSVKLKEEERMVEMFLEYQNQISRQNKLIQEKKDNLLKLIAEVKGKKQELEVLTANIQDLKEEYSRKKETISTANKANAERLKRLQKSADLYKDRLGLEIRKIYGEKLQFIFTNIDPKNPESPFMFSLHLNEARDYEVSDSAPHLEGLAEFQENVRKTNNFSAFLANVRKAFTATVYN
UniProt Q13395, sequence (Q13395 whole entry, looked up): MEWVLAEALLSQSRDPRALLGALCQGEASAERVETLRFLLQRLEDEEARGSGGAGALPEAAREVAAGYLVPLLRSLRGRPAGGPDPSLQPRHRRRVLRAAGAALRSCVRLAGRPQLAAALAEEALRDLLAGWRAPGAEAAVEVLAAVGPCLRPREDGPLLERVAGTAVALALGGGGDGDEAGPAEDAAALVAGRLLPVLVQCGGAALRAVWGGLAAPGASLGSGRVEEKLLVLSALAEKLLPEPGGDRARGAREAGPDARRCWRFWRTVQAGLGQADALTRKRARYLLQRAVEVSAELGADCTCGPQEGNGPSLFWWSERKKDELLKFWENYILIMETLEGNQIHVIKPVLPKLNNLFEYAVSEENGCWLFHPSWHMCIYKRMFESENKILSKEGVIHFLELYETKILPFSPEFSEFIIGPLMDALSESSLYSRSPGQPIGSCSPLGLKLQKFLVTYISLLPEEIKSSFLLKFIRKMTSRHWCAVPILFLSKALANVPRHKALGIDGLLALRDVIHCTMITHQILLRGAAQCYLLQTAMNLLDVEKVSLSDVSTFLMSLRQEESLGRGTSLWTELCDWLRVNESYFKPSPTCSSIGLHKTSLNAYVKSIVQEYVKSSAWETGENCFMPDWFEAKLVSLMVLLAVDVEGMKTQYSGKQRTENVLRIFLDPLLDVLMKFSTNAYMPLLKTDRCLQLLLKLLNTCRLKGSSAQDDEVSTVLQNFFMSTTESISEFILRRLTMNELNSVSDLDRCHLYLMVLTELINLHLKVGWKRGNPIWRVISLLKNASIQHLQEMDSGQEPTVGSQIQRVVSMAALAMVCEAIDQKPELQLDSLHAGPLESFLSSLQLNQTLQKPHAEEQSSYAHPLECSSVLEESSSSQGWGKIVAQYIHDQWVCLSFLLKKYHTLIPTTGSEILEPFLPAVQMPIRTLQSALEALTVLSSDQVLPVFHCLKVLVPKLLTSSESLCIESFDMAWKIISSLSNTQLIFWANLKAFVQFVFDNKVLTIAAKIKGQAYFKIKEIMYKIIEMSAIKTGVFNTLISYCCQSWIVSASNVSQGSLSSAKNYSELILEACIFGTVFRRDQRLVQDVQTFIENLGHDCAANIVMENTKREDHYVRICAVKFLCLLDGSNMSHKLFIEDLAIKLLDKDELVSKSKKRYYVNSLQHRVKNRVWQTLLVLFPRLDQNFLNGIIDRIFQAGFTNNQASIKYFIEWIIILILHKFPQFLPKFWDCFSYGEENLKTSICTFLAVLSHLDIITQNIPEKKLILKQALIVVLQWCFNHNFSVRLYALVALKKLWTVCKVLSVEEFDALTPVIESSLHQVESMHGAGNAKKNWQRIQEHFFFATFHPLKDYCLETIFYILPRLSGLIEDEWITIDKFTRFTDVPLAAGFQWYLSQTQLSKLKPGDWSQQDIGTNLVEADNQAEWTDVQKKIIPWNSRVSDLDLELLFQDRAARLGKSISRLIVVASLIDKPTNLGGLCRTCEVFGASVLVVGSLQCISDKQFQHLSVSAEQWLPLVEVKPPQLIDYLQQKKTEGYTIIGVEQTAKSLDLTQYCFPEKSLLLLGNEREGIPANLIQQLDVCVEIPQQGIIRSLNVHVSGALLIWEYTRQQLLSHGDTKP
UniProt Q15527, sequence (Q15527 whole entry, looked up): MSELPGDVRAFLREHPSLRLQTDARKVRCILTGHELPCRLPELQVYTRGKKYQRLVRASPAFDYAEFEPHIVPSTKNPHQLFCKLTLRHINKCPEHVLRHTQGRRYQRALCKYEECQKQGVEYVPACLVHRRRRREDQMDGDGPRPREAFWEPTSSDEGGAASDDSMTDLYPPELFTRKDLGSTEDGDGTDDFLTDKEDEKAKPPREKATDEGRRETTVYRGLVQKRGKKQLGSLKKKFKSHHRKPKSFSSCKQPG
UniProt P78314, sequence (P78314 whole entry, looked up): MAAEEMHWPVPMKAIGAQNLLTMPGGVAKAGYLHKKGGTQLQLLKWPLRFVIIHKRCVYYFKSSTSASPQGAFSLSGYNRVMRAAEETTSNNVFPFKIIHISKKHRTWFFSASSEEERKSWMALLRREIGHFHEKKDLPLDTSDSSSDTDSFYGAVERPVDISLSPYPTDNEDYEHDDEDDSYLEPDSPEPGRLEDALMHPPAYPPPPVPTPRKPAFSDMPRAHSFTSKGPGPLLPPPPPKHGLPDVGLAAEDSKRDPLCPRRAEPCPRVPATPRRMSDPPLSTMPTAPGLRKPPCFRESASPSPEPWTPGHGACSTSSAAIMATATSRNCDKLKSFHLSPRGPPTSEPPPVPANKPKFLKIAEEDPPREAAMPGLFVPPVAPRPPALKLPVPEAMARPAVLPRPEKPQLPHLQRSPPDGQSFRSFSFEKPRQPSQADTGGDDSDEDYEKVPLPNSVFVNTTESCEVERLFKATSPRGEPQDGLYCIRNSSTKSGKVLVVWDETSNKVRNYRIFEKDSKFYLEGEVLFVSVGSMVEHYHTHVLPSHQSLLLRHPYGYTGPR
UniProt Q9BWW4, sequence (Q9BWW4 whole entry, looked up): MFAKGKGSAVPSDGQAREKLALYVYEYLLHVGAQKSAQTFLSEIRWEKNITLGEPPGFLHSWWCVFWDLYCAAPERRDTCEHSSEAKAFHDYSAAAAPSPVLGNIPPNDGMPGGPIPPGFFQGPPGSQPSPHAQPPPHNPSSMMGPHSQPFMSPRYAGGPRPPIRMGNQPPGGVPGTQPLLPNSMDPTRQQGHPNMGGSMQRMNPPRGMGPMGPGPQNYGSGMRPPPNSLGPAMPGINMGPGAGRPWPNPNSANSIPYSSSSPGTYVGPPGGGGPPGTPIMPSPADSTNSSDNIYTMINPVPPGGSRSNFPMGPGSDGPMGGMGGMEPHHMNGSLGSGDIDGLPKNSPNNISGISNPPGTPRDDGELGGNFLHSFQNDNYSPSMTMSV
UniProt Q9NZ72, sequence (Q9NZ72 whole entry, looked up): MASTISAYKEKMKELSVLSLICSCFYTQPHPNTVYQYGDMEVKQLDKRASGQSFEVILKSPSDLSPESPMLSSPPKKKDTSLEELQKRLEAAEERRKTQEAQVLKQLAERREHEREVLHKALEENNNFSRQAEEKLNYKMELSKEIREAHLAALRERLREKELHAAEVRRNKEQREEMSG
UniProt Q99961, sequence (Q99961 whole entry, looked up): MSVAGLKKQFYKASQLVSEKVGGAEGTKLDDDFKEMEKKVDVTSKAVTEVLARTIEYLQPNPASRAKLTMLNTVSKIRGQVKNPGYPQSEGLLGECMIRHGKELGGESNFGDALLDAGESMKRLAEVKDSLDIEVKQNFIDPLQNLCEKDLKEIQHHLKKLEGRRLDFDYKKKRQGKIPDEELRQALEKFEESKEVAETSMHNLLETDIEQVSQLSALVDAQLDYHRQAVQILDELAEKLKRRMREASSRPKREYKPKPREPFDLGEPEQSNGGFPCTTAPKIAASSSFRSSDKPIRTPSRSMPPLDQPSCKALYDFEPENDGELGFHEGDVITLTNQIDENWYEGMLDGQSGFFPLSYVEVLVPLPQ
UniProt Q13242, sequence (Q13242 whole entry, looked up): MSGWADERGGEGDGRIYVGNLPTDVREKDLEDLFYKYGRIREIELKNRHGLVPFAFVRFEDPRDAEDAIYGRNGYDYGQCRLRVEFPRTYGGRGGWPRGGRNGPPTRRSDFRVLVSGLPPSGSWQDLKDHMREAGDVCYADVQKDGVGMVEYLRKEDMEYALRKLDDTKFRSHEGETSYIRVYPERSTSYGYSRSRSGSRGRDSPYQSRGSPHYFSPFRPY
UniProt Q96H78, sequence (Q96H78 whole entry, looked up): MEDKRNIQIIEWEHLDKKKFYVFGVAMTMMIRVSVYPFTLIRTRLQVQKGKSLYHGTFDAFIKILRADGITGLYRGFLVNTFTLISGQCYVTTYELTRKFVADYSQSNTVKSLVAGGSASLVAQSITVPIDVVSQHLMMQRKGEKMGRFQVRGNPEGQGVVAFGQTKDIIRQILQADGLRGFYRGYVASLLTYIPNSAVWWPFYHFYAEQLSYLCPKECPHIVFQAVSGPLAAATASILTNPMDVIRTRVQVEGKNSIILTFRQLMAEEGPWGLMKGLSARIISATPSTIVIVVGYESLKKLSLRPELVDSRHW
UniProt O60504, sequence (O60504 whole entry, looked up): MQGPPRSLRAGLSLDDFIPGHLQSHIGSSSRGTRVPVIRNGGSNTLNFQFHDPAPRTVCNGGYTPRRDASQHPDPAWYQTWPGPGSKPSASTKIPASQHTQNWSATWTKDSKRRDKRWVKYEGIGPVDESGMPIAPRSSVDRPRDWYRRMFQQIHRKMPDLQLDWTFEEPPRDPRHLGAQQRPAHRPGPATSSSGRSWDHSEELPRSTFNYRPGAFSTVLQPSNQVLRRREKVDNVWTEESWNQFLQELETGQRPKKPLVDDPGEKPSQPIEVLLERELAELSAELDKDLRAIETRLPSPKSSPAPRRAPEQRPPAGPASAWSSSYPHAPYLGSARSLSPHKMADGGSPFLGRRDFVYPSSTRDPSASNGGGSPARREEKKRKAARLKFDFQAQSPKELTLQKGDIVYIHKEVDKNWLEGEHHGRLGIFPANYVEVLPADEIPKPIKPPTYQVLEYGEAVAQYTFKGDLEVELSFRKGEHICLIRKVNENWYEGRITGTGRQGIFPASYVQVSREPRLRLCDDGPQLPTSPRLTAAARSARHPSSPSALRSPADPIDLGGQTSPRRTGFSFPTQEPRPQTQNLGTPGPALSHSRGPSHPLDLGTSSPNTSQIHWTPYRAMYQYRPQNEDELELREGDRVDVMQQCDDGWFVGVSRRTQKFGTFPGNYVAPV
UniProt P62316, sequence (P62316 whole entry, looked up): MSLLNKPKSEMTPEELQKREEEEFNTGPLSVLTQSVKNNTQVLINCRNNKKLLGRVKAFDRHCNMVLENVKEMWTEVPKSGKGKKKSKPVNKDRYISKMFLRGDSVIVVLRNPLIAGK

Compound in this experiment: CC1=C(C2=C(C=C1)C(=O)C3=CC=CC=C3N2CCCN)C
Nature of the experiment: log2 fold change, soluble protein after heating vs DMSO (PISA); higher = thermal stabilisation; K562 lysate, 10 uM; active = over 0.2 and 3.5 SD of the protein, either way, in both replicates (recomputed). The procedure, abridged:
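A 30 min treatment with 10 μM compound was applied to crude K562 extract at 1 mg/mL protein in PBS pH 7.4 with 1 mM MgCl2. Heating for 3 min spanned 48°C-58°C, after which aliquots were pooled, adjusted to 0.5% NP-40 at 4°C and spun at 21,000xg for 90 min. TMTpro 16plex LC-MS/MS of the supernatant, with channel sums equalised, gave values recorded as log-two fold change in thermal stability against solvent controls, from duplicates.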
Regarding SORBS3 (UniProt O60504), the log2 fold change was -0.158.

For SF3B6 (UniProt Q9Y3B4), the log2 fold change was 0.003. The value for TAF1B (UniProt Q53T94) was -0.101. For SH3GL1 (UniProt Q99961) the value was 0.017.

Regarding SLC25A38 (UniProt Q96DW6), the log2 fold change is -0.437. For SMYD3 (UniProt Q9H7B4) the value was -0.028; for SIX5 (UniProt Q8N196), 0.011; for SSBP3 (UniProt Q9BWW4), -0.018. For the target SNRPD2 (UniProt P62316), the log2 fold change was 0.016. For the target SLC39A11 (UniProt Q8N1S5), the log2 fold change is 0.16. As for SRSF9 (UniProt Q13242), the log2 fold change was -0.089. For SMIM12 (UniProt Q96EX1) the value was -0.002; for SZT2 (UniProt Q5T011), 0.126; for STMN3 (UniProt Q9NZ72), -0.059.

Regarding SLC25A44 (UniProt Q96H78), the log2 fold change is -0.017. For the target SYNE2 isoform 2 (UniProt Q8WXH0), the log2 fold change is -0.047. Consider STK3 isoform 2 (UniProt Q13188), for which the log2 fold change was 0. The value for SURF2 (UniProt Q15527) was 0.018. In the case of SPC25 (UniProt Q9HBM1), the log2 fold change is -0.017. Consider SH3BP2 isoform 4 (UniProt P78314), for which the log2 fold change was -0.297. For SMC1B isoform 3 (UniProt Q8NDV3) the value was -0.001; for TARBP1 (UniProt Q13395), -0.077. For SRRT (UniProt Q9BXP5) the value was -0.012.

(Values after the supplement of paper PMC10849652.)
